From PubChem
The list is not random: actives were taken first. Their share in the collection is about 5.6%.
PfGluPho inh = PfG6PD enzyme inhibitors, primary screen, biochemical, fluorescence intensity, uHTS; glucose-6-phosphate dehydrogenase-6-phosphogluconolactonase (Plasmodium falciparum 3D7); PfGluPho enzyme, NADPH resazurin-diaphorase fluorescence; inhibition, % at 20 µM; 350,000 compounds, 0.78% hits; AID 504690, 2011;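 active = inhibition reaching at least a set limit at 20 µM in the primary screen, cut at about 59% in these data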;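 note: 0% = DMSO wells with substrate and 100% = DMSO wells lacking glucose-6-phosphate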
PfM18AAP inh = PfM18AAP inhibitors, malaria aminopeptidase, primary screen, biochemical, QFRET, recombinant enzyme; AID 1822, 2009; H-Glu-NHMec fluorogenic cleavage; inhibition, % at 7.35 µM; 290,000 compounds, 1.2% hits; M18 aspartyl aminopeptidase (Plasmodium falciparum 3D7);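 active = inhibition above the campaign mean inhibition over all tested compounds plus 3 SD, cut at about 28% in these data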;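 note: 0% = plate median of test compound wells and 100% = 2 mM ZnCl2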
ALR H2O2 inh = inhibitors of human ALR sulfhydryl oxidase, primary screen, biochemical, H2O2 detection, HRP-luminol luminescence, single point. FAD-linked sulfhydryl oxidase ALR (Homo sapiens), P55789. purified ALR, DTT oxidation. inhibition, % (concentration not given with the values). 290,000 compounds, 3.8% hits. AID 485317, 2010;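 active = mean replicate inhibition above about 79%, with every replicate also reaching it, limit read from the data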
Target sequence (P55789 whole entry, looked up): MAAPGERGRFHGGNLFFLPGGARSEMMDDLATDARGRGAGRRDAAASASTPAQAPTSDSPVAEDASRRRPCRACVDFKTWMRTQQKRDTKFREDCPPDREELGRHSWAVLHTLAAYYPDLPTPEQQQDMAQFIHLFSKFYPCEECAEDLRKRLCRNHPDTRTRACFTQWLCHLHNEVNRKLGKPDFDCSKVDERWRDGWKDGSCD
PHOSPHO1 inh = PubChem AID 1565. recombinant PHOSPHO1, absorbance phosphatase assay. Phosphoethanolamine/phosphocholine phosphatase (Homo sapiens), Q8TCT1. inhibition, % at 13.3 µM. 290,000 compounds, 1.1% hits; in the data active = inhibition above about 60%
Target sequence (Q8TCT1 whole entry, looked up): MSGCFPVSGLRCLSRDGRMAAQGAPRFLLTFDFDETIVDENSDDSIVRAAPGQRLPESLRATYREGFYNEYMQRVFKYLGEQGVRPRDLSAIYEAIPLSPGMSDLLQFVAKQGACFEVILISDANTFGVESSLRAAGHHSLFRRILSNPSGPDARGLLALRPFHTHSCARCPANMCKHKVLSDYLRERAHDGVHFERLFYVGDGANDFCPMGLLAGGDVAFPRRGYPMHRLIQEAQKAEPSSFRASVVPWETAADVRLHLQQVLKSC
H9c2 protect = cardioprotection against H2O2-induced cell death, primary screen, uHTS, H9c2 cells, ATPLite luminescence | H9c2 cardiomyocytes, H2O2 injury protection, 2 h | protection from H2O2 cell death, % at 20 µM | 360,000 compounds, 0.63% hits;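 active = compounds giving at least 50% protection of heart cells from peroxide-induced death in the single-dose screen, raw or plate-pattern-corrected value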;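 note: 0% = DMSO wells with peroxide and 100% = DMSO wells without peroxide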
The depositor's hits bear a star; / = no result given.

SMILES | PfGluPho inh | PfM18AAP inh | ALR H2O2 inh | PHOSPHO1 inh | H9c2 protect
COc1cc(Br)cc(C=Nc2cccc(C(F)(F)F)c2)c1O | -19 | 3 | / | -30 | 53*
Cc1ccc(-n2c(SCC(=O)Nc3ccc4c5c(cccc35)CC4)nc(O)c(C)c2=O)cc1 | -27 | -9 | 99* | -16 | 4
CCOC(=O)CSC1=N/C(=C\c2ccc(OC)c(OC)c2)C(=O)N1C | 29 | 8 | 39 | -13 | 7
CCn1nc(NS(=O)(=O)c2ccccc2)c2cc3cc(C)ccc3nc21 | -10 | 5 | 81* | 37 | -3
O=C(O)c1cc2ccccc2c(N=Nc2cccnc2)c1O | -16 | -2 | -4 | 30 | -5
CCC(/C=C1\Oc2ccc(OC)cc2N1C)=C\c1sc2ccccc2[n+]1CCCS(=O)(=O)[O-] | -22 | / | / | / | -4
COc1cc(/C=C(\C#N)C(=O)NCC2CCCO2)ccc1O (configuration not stated) | 5 | 0 | 99* | -22 | 4
Nc1ccc2c(c1)[nH]c(=O)c1ccccc12 | 46 | / | / | / | 68*
Cc1ccc(CNC(=O)COC(=O)c2nc(-c3ccccc3)oc2C)cc1 | -2 | / | / | / | -4
O=C(Cn1cnc2sc3c(c2c1=O)CCCC3)NCC(=O)Nc1ccccc1F | 5 | 4 | -5 | 26 | -4
CC(C)N1C(=O)/C(=C\c2nc3ccccc3c(=O)[nH]2)c2ccccc21 | 47 | 11 | 60 | 3 | 85*
CCCCOc1cccc(C(=O)Nc2ccc(S(=O)(=O)Nc3nnc(CC)s3)cc2)c1 | -4 | 0 | 97* | 36 | -6
Cc1ccc(NC(=O)CCCCCN2C(=O)[C@@H]3Cc4ccccc4CN3C2=O)c(Cl)c1 | -4 | -3 | 2 | 12 | -2
Fc1ccc(N2CCN(C(=S)NCc3ccco3)CC2)cc1 | 13 | -1 | 42 | 18 | -1
CCOC(=O)C(=O)NNc1cccc(C)c1C | -15 | 17 | 98* | -5 | 7
Cc1cccc(C)c1NC(=O)NCCCN1CCN(c2ccccc2)CC1 | -16 | -7 | 82* | -7 | 5
CCN(CC)c1ccc(NC(=O)Nc2ccc(C(C)=O)cc2)cc1 | 40 | -17 | 49 | 85* | -5
COc1ccc(-n2c(O)c(C=Nc3ccccc3)c3ccccc3c2=O)cc1OC | -6 | -1 | / | 38 | -3
CCOc1cc(/C=N/NC(=O)c2ccccc2-n2cccc2)ccc1O | 2 | / | 99* | / | 6
Cc1sc2nc(NCCO)[nH]c(=O)c2c1C | -2 | 4 | 64 | -13 | 72*
CSc1ccc(S(=O)(=O)NCC(=O)OCC(=O)NCc2cccs2)cc1[N+](=O)[O-] | 4 | / | -3 | / | -5
CC(=O)NC(=S)NNC(=O)CCc1ccccc1 | 9 | 7 | 41 | 6 | 18
Fc1cccc(-c2cncc(N3CCN(CCN4CCCC4)CC3)n2)c1 | / | / | / | / | 9
C/C(=N/Nc1ccc(C(=O)O)cc1)c1ccc2c(c1)Nc1ccccc1S2 | 18 | / | / | / | -5
COC(=O)CCCc1nc2ccccc2s1 | -2 | 3 | -16 | 24 | -1
SMILES | PfGluPho inh | PfM18AAP inh | ALR H2O2 inh | PHOSPHO1 inh | H9c2 protect
CN1OC[C@@H]2CN(S(=O)(=O)c3ccccc3)[C@H](c3ccc(-n4ccnc4)cc3)C[C@@H]21 | / | / | / | / | 2
O=C(Nc1ccc(C(=O)N2CCCC2)cc1)c1ccc(F)cc1Cl | -1 | 3 | -7 | 53 | -2
Cc1cc(NC(=O)CN2CCN(S(=O)(=O)c3ccc(Cl)cc3)CC2)no1 | 3 | -7 | -10 | -1 | -6
N=C1SC(CC(=O)Nc2ccc([N+](=O)[O-])cc2)C(=O)N1c1ccccc1 (configuration not stated) | -4 | 29* | -11 | 8 | -1
COc1ccc2nc(NC(=O)CSC3=NCCS3)sc2c1 | -7 | 0 | 98* | 6 | 6
Cc1cc(C(=O)N2CCN(c3ccccc3O)CC2)c(C)o1 | 13 | / | 98* | / | -1
COc1cccc(-c2nc(CS(=O)CC(=O)NCCc3ccccc3)c(C)o2)c1 (configuration not stated) | -23 | -2 | 99* | 42 | 2
Cc1ccc(-c2nc3ncccn3c2Nc2ccc3c(c2)OCCO3)cc1 | -12 | 3 | 96* | 14 | 3
CCOC(=O)N1CCN(S(=O)(=O)c2ccc(C(=O)Nc3nc4c(s3)CC(C)CC4)cc2)CC1 (configuration not stated) | -13 | -1 | 10 | 2 | 17
COc1cc2[nH]c(C(=O)N3CCc4ccccc43)cc2c(OC)c1OC | 11 | -1 | -5 | / | -4
CC(=O)Nc1nc(=S)ss1 | 51 | 2 | -8 | 79* | 9
CS/C(N)=N/N=C/c1c(O)ccc2ccccc12 | -7 | 15 | / | 68* | -18
CC(=O)c1cc(C(=O)Nc2ccc(C(=O)O)cc2)oc1C | 0 | 13 | 19 | 15 | -1
O=C(NC1CCCCC1)N1CCN(c2ccc(Cl)cc2)CC1 | 7 | -5 | 99* | 31 | -7
O=C(NC1CCCCC1)c1ccc(-c2cccc([N+](=O)[O-])c2)o1 | 6 | -9 | 94* | 21 | 7
CC1CC(C)CN(C(=O)CN2C(=O)NC(c3ccccc3)(c3ccccc3)C2=O)C1 (configuration not stated) | 13 | / | 2 | / | 0
Cc1csc(Nc2ccc(Cl)cc2)n1 | 22 | -3 | 71 | 44 | -9
CCCNS(=O)(=O)c1ccc(OCC(=O)Nc2ccc3c(c2)OCCO3)c(C)c1 | 6 | / | -12 | / | -2
Cc1ccc(-c2nc(CS(=O)CC(=O)NCCC(C)C)c(C)o2)cc1 (configuration not stated) | -4 | -3 | 98* | 19 | -1
CC(C)(C)c1csc(SCC(=O)Nc2ccc(Cl)cn2)n1 | 19 | -4 | -5 | -2 | -11
Cc1ccnc(Nc2cccnc2)n1 | / | / | / | / | 2
CCOc1ccccc1-c1n[nH]c(=S)o1 | 1 | 1 | 37 | 100* | -1
Oc1c(Br)cc(/C=N/n2c(-c3ccccc3)n[nH]c2=S)c(Br)c1O | / | 33* | / | -28 | /
COc1ccc(NC(=O)[C@@H]2CCCN2S(=O)(=O)c2ccccc2F)cc1S(=O)(=O)N1CCCCC1 | 4 | / | -7 | / | 1
Cc1ccc2ccccc2c1C(O)c1ncc(-c2ccccc2F)[nH]1 (configuration not stated) | / | / | / | / | -5
O=C(CCc1ccccc1)NC1(Cc2ccccc2)CCN(CCCc2ccccc2)C1=O (configuration not stated) | -3 | / | 0 | / | -13
O=C1NC(=Nc2ccccc2Cl)S/C1=C\c1cc([N+](=O)[O-])ccc1O | 25 | 16 | 46 | 29 | -5
